Values without a mark were called inactive. Active and inactive are the calls of the source. Unless noted, no stated cut-off is given here; in the data, active means inhibition above about 36%; inactive means the rest.
Key:
[1] = tested on: transactivating tegument protein VP16 (Human herpesvirus 1); assay: VP16 transactivation reporter inhibitors, counter-screen for SRC2 inhibitor project, cell-based, luminescence, single concentration (AID 652007); conditions: cell-based VP16 transactivation luciferase reporter, at 8.9 µM, stronger effect = higher value
[2] = target: Nuclear receptor coactivator 2 (Homo sapiens) (UniProt Q15596); assay: SRC2 coactivator transcriptional activity inhibitors, confirmation, cell-based, luminescence, HEK293, triplicate (AID 652008;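 active means mean inhibition above 46.5%, the solvent-only control mean plus 3 SD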;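 further: 0% = DMSO-treated cells and 100% = Gossypol at 36 µM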); conditions: HEK293 GAL4-SRC2 luciferase reporter, at 8.9 µM, stronger effect = higher value
Chain of Nuclear receptor coactivator 2 (Homo sapiens) (Q15596 whole entry, looked up, the tested form may be a part): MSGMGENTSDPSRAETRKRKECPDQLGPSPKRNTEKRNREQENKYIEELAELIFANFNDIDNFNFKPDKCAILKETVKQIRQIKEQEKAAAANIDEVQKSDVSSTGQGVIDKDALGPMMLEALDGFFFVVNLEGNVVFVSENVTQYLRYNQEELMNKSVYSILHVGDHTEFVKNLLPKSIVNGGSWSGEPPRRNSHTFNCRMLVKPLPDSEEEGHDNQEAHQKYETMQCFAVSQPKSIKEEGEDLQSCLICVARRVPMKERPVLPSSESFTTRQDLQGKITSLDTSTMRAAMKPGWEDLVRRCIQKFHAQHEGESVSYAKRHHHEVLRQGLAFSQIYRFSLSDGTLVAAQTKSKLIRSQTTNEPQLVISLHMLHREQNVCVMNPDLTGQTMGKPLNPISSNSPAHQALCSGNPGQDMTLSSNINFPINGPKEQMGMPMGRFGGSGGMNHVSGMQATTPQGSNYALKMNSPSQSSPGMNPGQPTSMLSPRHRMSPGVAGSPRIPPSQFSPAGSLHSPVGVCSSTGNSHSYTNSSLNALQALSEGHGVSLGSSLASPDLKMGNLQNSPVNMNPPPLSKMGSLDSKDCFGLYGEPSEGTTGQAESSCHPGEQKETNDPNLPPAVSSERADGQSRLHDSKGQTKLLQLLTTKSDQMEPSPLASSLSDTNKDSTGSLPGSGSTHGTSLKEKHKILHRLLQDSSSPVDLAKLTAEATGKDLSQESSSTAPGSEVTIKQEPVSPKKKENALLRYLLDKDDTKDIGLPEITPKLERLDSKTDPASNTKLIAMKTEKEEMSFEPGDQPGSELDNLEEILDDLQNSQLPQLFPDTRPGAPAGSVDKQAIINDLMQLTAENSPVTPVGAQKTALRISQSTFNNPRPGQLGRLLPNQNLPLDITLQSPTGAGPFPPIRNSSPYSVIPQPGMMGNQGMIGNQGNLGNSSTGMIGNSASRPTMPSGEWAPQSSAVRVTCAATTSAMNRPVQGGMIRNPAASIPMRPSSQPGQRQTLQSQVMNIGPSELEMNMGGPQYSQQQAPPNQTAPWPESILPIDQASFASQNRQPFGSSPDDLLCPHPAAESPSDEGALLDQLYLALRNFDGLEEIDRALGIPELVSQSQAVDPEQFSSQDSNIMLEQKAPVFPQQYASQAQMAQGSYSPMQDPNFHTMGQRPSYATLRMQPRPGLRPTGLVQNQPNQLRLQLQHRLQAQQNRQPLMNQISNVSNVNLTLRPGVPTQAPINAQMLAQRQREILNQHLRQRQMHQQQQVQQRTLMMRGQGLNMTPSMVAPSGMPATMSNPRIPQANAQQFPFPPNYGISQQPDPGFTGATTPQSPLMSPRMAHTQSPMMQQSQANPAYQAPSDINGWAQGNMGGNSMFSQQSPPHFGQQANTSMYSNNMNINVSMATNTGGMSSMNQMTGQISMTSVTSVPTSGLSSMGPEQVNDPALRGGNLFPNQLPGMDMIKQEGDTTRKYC

| SMILES | inhibition [1] | inhibition [2] |
| --- | --- | --- |
| CC(C)(C)c1ccc(C(=O)CCC(=O)OCC(=O)NCCc2ccc(S(N)(=O)=O)cc2)cc1 | 26.1% | 37.1% |
| COc1ccc2nc(Sc3c([N+](=O)[O-])nc(C)n3Cc3ccccc3)[nH]c2c1 | 13.1% | 37.8% |
| C=C(C(=O)c1ccccc1)C(C)CC(=O)c1ccccc1 (stereo not given) | 11.5% | 26.8% |
| CC(=O)Nc1cc(=O)c2cccnc2[nH]1 | -8.33% | -9.24% |
| Cn1nc(C(C)(C)C)cc1C(=O)N1CCCCC1c1cc(C(=O)Nc2ccccc2Cl)no1 (stereo not given) | 7.65% | 13.2% |
| CCn1cc(S(=O)(=O)Nc2ccc3c(c2)OCCO3)cn1 | -3.8% | 48.4% (active) |
| Cn1nnnc1Sc1ncnc2scc(-c3ccc(Cl)cc3)c12 | 18.1% | 42.2% |
| N=c1nc(SCCC(=O)O)ss1 | 14.4% | 51.7% (active) |
| CCC(Cc1ccccc1)NC(=O)C1CCN(c2nn3c(=O)cc(C)nc3s2)CC1 (stereo not given) | -17.6% | -18.8% |
| CCN(CC(=O)Nc1cc(Cl)ccc1C)C(=O)C1CCN(c2ncnc3sc(C)c(C)c23)CC1 | 8.26% | 20.7% |
| CC(=C\c1ccccc1)/C=C1/SC(=S)N(CCCC(=O)O)C1=O | 78.9% (active) | 79.2% (active) |
| CCc1ccc(/C=C2\SC(=S)N(CCCC(=O)Nc3cc(C)on3)C2=O)cc1 | 28.9% | 73.4% (active) |
| CCOc1ccc(-c2cc(CCCC(=O)N3CCN(c4ccc(OC)cc4)CC3)no2)cc1 | 4.64% | 18.6% |
| COc1cc(Nc2nc(-c3ccccc3)c3cc(C)ccc3n2)cc(OC)c1OC | 6.86% | 10.7% |
| Nc1ccc(C(=O)N2CCN(S(=O)(=O)c3ccc4c(c3)OCCO4)CC2)cc1[N+](=O)[O-] | 2.71% | 40.5% |
| Cc1ccc(C)c(S(=O)(=O)N2CCN(C(=O)C3CCN(c4ncnc5sc(C)c(C)c45)CC3)CC2)c1 | 15.6% | 38.6% |
| COc1ccc(CN2CCC(C(=O)Nc3ccc(Oc4ccccc4)nc3)CC2)cc1F | 16.9% | 28.5% |
| Cc1ccc(NC(=O)C2CCN(S(=O)(=O)c3c(C)noc3/C=C/c3ccco3)CC2)nc1 | 11.6% | 22.4% |
| CCOc1ccc2oc(C(=O)NCc3ccccc3CN3CCCC3)c(C)c2c1 | -10.5% | -12.9% |
| CC1CCCCC12NC(=O)N(CC(=O)Nc1ccc(OC(F)F)cc1)C2=O (stereo not given) | -18.4% | -11.2% |
| CCOc1ccc(NC(=S)C(C#N)=C2N(C)c3ccccc3N2C)cc1 | -4.65% | -15.8% |
| CCc1ccc(C=C2SC(=S)N(CCCC(=O)Nc3ccc(C(=O)O)cc3)C2=O)cc1 | -9.93% | -5.86% |
| Cc1cc(C)n(CCC(=O)N/N=C/c2c(O)ccc3ccccc23)n1 | 5.98% | 17.2% |
| CN(C)c1ccc(C(C[N+](=O)[O-])c2c(N)n(C)c(=O)n(C)c2=O)c(F)c1C#N (stereo not given) | 6.34% | 6.89% |

| SMILES | inhibition [1] | inhibition [2] |
| --- | --- | --- |
| O=C(Nc1ccc(N2CCOCC2)cc1)c1cnsn1 | -8.19% | 34.3% |
| CCN1CCN(Cc2ccc(NC(=O)c3cccc(-c4ccc5nc(NC(=O)C6CC6)sc5n4)c3)cc2C(F)(F)F)CC1 | 24.5% | 58.1% (active) |
| COc1ccc(C(=O)Nc2nc3ccccc3[nH]2)cc1 | -57.5% | 13.5% |
| CCC(=O)Nc1ccc(NCc2ccc(-c3ccccc3)cc2)cc1 | 20.7% | 17.8% |
| CCOc1cccc(NC(=O)C2CCCN(S(=O)(=O)c3ccc(OC)cc3)C2)c1 (stereo not given) | -26.5% | -6.98% |
| Cc1c(CCC(=O)N[C@@H](C)C(=O)O)c(=O)oc2c(C)c3oc4c(c3cc12)CCCC4 | 25% | 27.4% |
| CCCCn1c(CCC)nc([N+](=O)[O-])c1Sc1ccc(Cl)cn1 | 13.2% | 20.7% |
| COC(=O)CCCNC(=O)CCc1nnc(-c2ccc(-c3ccccc3)cc2)o1 | 34% | 62.8% (active) |
| COC(=O)COc1ccc(-c2nccc(-c3ccccn3)n2)cc1 | 16.9% | 73.4% (active) |
| N#CCCN(C(=O)CCl)c1cccc(Cl)c1 | 28.7% | 62.8% (active) |
| N/C(=N\OC(=O)c1ccc2ccccc2c1)c1ccccn1 | -38.3% | -34.3% |
| Cc1ccc(C)c(N2CCN(C(=O)c3ccc4c(c3)c(C)c(C)n4C)CC2)c1 | -28.6% | 3.19% |
| S=C(NCc1ccc(Cl)cc1)NC1CCN(Cc2ccccc2)CC1 | -17.5% | 19.2% |
| CSC1=C(C#N)C(c2ccc3c(c2)OCO3)C2=C(CCCC2=O)N1 (stereo not given) | 0.63% | -1.64% |
| COc1ccc(OC)c(CC(=O)Nc2ccc3c(c2)c(=O)n(C)n3Cc2cccc(C(F)(F)F)c2)c1 | -5.16% | -6.44% |
| O=C(N/N=C/c1coc2ccc(Cl)cc2c1=O)c1cc(O)cc(O)c1 | 23.4% | 18.5% |
| COc1ccc(C(C(=O)NC2CCCC2)n2c(CSCCOc3ccccc3)nc3ccccc32)cc1 (stereo not given) | 43.5% (active) | 76.4% (active) |
| COc1ccc(OCC(=O)Nc2ccc3c(c2)C(=O)NC3=O)cc1 | -1.89% | -9.88% |
| O=C(Nc1nnc(SCCN2CCOCC2)s1)C1CC(=O)N(c2ccccc2)C1 (stereo not given) | 1.56% | -15.8% |
| CC1=CC(C)(C)N(S(=O)(=O)c2ccc(C)cc2)c2ccc(C)cc21 | 0.6% | -5.7% |
| Cc1ccc2c(c1)sc(=NC(=O)c1cccs1)n2C | -58.3% | -3.83% |
| Cc1nnc(NC(=O)c2nc(S(=O)(=O)Cc3ccccc3C)ncc2Cl)s1 | 42% (active) | 49.7% (active) |
| O=C(O)c1ccccc1C(=O)Nc1ccc(Oc2ccc3ccccc3c2)cc1 | 36.4% (active) | 28% |
| CCNC(=O)NC(=O)COC(=O)CCCSc1nc2ccccc2s1 | 5% | 24.9% |

| SMILES | inhibition [1] | inhibition [2] |
| --- | --- | --- |
| Cc1ccc(NC(=O)C2(C)CCN2C(=O)CC(c2ccccc2)c2ccccc2)cc1 (stereo not given) | -6.43% | -7.67% |
| COc1ccc(CNC(=O)C2CCCN(Cc3nc(-c4cccc(C)c4)oc3C)C2)cc1 (stereo not given) | -10.5% | 0.33% |
| COc1ccc(CCNc2nnc(Sc3nnnn3-c3ccccc3)s2)cc1OC | 5.42% | 20.1% |
| CCOc1ccc(-c2cc(CCCC(=O)NCCCOC)no2)cc1 | 38.5% (active) | 52% (active) |
| CCOC(=O)[C@H]1[C@H]2COc3ccc(Br)cc3[C@@H]2N2C(=O)CN(Cc3ccco3)C(=O)[C@@]12C | 0.08% | -14.4% |
| O=C(CCCN1C(=O)/C(=C/c2ccccc2Cl)SC1=S)Nc1ccccn1 | 25.5% | 43.8% |
| CCOC(=O)C1=C[C@@H](c2ccccc2)N(S(=O)(=O)c2ccc(C)cc2)[C@H]1c1ccc(F)cc1 | -7.61% | -5.87% |
| O=C(C1=NN[C@@H]2C(=O)N(c3cccc(C(F)(F)F)c3)C(=O)[C@H]12)c1ccc2ccccc2n1 | 2.15% | 6.3% |
| C=C1C(=O)[C@]23C[C@H]1CC[C@H]2[C@]1(C)CCC[C@@](C)(C(=O)OC)[C@H]1C[C@@H]3O | 77.6% (active) | 90.4% (active) |
| COc1ccccc1/C=C1\SC(=S)N(CCC(=O)NCCCn2ccnc2)C1=O | -0.06% | 1.79% |
| CC1CCc2nc(NC(=O)c3ccco3)sc2C1 (stereo not given) | -23.2% | 11.1% |
| O=C(Nc1nc2ccccc2s1)c1ccc(N2CCCCC2)c([N+](=O)[O-])c1 | -57.5% | 10% |
| COc1cccc(C(NC(C)=O)c2nc(-c3cccc(C#N)c3)cs2)c1 (stereo not given) | -10.7% | -26.2% |
| COC(=O)[C@H]1[C@@H](O)[C@@]2(O)c3c(OC)cc(OC)cc3O[C@@]2(c2ccc(OC)cc2)[C@@H]1c1ccc(F)cc1 | 32.4% | 51.4% (active) |
| CCCCc1ccc(S(=O)(=O)N/N=C(/C)c2ccncc2)cc1 | 30.5% | 68.7% (active) |
| CCn1c(Oc2ccccc2)nc2c1c(=O)n(C)c(=O)n2C | 8.01% | 42.6% |
| COc1ccc(-c2cn3cccnc3n2)cc1NC(=O)C(C)Oc1ccccc1 (stereo not given) | -18.1% | -20.2% |
| O=C(COC(=O)c1cc(S(=O)(=O)N2CCOCC2)ccc1F)NCc1ccc2c(c1)OCO2 | -10.1% | -5.62% |
| Cc1ccc(C(=O)Nc2ccc3ccccc3c2)cc1 | -57.4% | 12.1% |
| CC(=NNc1ccc2ccccc2n1)c1ccccn1 | 83.8% (active) | 89.3% (active) |
| COc1ccc(NC(=O)NCc2ccccc2F)cc1OC | -0.66% | -17.2% |
| N#CCCN(C(=O)COC(=O)C1CCN(S(=O)(=O)c2ccccc2C(F)(F)F)CC1)c1ccccc1 | 0.12% | 11.1% |
